The full ranking holds about 16,000 sequences; the median of “e-score” is about -0.044, and the highest 2% start at about 0.38. The sample holds the highest values, similar sequences and a random draw of the others, so the mix is not that of the screen.
Molecular target: T1, GST-NbGlk1(82-244) (Nicotiana benthamiana)
T1 chain: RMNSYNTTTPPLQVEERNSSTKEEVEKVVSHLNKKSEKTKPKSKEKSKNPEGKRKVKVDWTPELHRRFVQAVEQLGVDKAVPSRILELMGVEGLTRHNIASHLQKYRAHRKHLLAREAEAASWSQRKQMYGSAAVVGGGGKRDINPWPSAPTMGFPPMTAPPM
Test: protein-binding microarray; NbGlk1 is a Golden2-like transcription factor of Nicotiana benthamiana; high values mean tight binding
Conditions: protein: recombinant; tags: GST (pTH6838); dsDNA, one strand shown

Sequence | binding signal [E-score]
CAATCTAG | 0.3742 ± 0.000815
AGCGGATA | 0.27 ± 0.022
ATGAGATA | 0.20921 ± 0.000115
CAAGATTA | 0.314 ± 0.00322
AAGAATCA | 0.3254 ± 0.00141
CAATCACA | 0.205 ± 0.12
AAGGGGAT | 0.203 ± 0.0242
AGGCGATC | 0.3174 ± 0.0029
AGAAGATA | 0.26 ± 0.0155
AAAAATCA | 0.336 ± 0.0224
ATCCCGAG | 0.211 ± 0.027
ATTCGAAA | 0.208 ± 0.0296
AAATTCTG | 0.235 ± 0.065
ATCCCCGC | 0.2 ± 0.0376
AATATTTA | 0.216 ± 0.021
AGGATCCA | 0.237 ± 0.027
AGATTGTC | 0.3936 ± 0.00333
AGATTCTA | 0.4515 ± 0.00133
ACCAAAAT | 0.245 ± 0.0514
AAATCCAC | 0.43 ± 0.0323
AAATCGAG | 0.288 ± 0.0697
ATCGCAGA | 0.23 ± 0.0112
ATATCAAG | 0.298
AAAATCGA | 0.381 ± 0.0174
AATCCCAT | 0.331 ± 0.00747

Sequence | binding signal [E-score]
ATTACACG | 0.268 ± 0.0173
AGATCTAG | 0.349 ± 0.0106
ATTTCACC | 0.214 ± 0.151
AGGTAATC | 0.416 ± 0.00105
AACGGAAT | 0.285 ± 0.0635
ATCTGAGC | 0.219 ± 0.0796
ATCTGTAG | 0.3 ± 0.055
AGATATCG | 0.462 ± 0.00283
ACGCGGAT | 0.235 ± 0.023
ATTTTCAC | 0.34 ± 0.0212
ATATCACA | 0.369 ± 0.031
ATATCTAG | 0.392 ± 0.0205
CAAGATCG | 0.284 ± 0.0247
AGTAATCC | 0.369 ± 0.00994
AGATTACG | 0.484 ± 0.00516
CAATCTCA | 0.329 ± 0.0291
ACCTGGAT | 0.224 ± 0.0187
AATTATAA | 0.243 ± 0.0945
ATTCGTAA | 0.208 ± 0.00392
ACGCGTAT | 0.211 ± 0.0436
CAAGATAC | 0.263 ± 0.0221
AACGATAT | 0.29 ± 0.015
CAGATATG | 0.393 ± 0.0499
AAAGCGAT | 0.215 ± 0.0733
CAATCAGC | 0.22 ± 0.0614

Sequence | binding signal [E-score]
AATCTACC | 0.404 ± 0.00847
AAAGATTG | 0.335 ± 0.0169
AGTGATAT | 0.298 ± 0.0207
CAAAATAC | 0.244 ± 0.00367
ACCGAATC | 0.363 ± 0.0171
AATCCATC | 0.367 ± 0.0565
ATATTTCG | 0.347 ± 0.00521
AAATTTTA | 0.24 ± 0.021
ATCTGCAT | 0.31 ± 0.0522
ATCATGAA | 0.215 ± 0.0159
ATTTTTAC | 0.313 ± 0.0485
ATCCTTTA | 0.274 ± 0.0111
AATTTTCA | 0.228 ± 0.0322
ATAATCCG | 0.337 ± 0.0347
AAAATAAA | 0.218 ± 0.15
ATTGTGTA | 0.249 ± 0.00712
AATCGCAT | 0.274 ± 0.0414
AATCATAG | 0.246 ± 0.0935
AATCTCTC | 0.368 ± 0.0262
ATTTGTAA | 0.266 ± 0.0497
AATCCGGG | 0.368 ± 0.0574
AAGAGATA | 0.309 ± 0.0135
AGATTGCC | 0.4477 ± 0.0014
CAGATCTA | 0.249 ± 0.0194
AATCTAGC | 0.404 ± 0.00637

Sequence | binding signal [E-score]
ATTGTGCG | 0.2 ± 0.0823
ATTTCAAG | 0.23 ± 0.00665
AGATTACA | 0.477 ± 0.0126
ATTCGCCA | 0.278 ± 0.00941
CAAATTCG | 0.213 ± 0.1
CACGATTA | 0.202 ± 0.0336
CAATCCAG | 0.291 ± 0.00762
ACGTAATC | 0.4759 ± 0.00151
ATTTATTA | 0.249 ± 0.00743
ACGGATTG | 0.277 ± 0.0929
AGATTCCC | 0.493 ± 0.00512
AATCCGGC | 0.3885 ± 0.00169
AATCAAAG | 0.221 ± 0.0254
ATTATAAG | 0.253 ± 0.0219
AAGTATCT | 0.249 ± 0.0273
ATGATTTG | 0.257 ± 0.0544
AGATTCAT | 0.24 ± 0.0201
CAGATCGC | 0.417 ± 0.00441
ATCTGCGA | 0.35 ± 0.033
AAATCCGG | 0.441 ± 0.0267
ATTGCGTG | 0.388 ± 0.00526
ATACGAAT | 0.352 ± 0.0554
AGATCCTA | 0.314 ± 0.00874
AATCACGA | 0.339 ± 0.0266
AGATTCGC | 0.482 ± 0.00816

Sequence | binding signal [E-score]
CACGAATC | 0.332 ± 0.0173
ATCCGCAC | 0.284 ± 0.0333
AATAAGAT | 0.3 ± 0.0136
ATTCCCTC | 0.372 ± 0.0111
ATCTCTTG | 0.379 ± 0.0245
AGATATTA | 0.379 ± 0.00115
AACGGATC | 0.25 ± 0.015
AAGAGATT | 0.4 ± 0.035
AATCCACT | 0.364 ± 0.0439
ATTCGGTA | 0.241 ± 0.0544
ATCTTTTG | 0.24 ± 0.0872
ATCCGCTG | 0.261 ± 0.0225
AAATCTAG | 0.452 ± 0.0158
ATCTTTCA | 0.247 ± 0.0983
ATATCCGG | 0.436 ± 0.0135
AGGATTCC | 0.448 ± 0.00523
ATCCTTAC | 0.266 ± 0.0362
CAGATTCG | 0.438 ± 0.0122
AATCGTGG | 0.286 ± 0.072
AGTATCCA | 0.265 ± 0.00779
AAATATGG | 0.272 ± 0.0577
AATCAAGT | 0.233 ± 0.1
AATCACAG | 0.3111 ± 0.000659
ATATAAGA | 0.21 ± 0.0738
ATCTCATC | 0.312 ± 0.051

Sequence | binding signal [E-score]
ACTGTAAA | 0.2014 ± 0.00123
AAGATTTC | 0.477 ± 0.00488
AACGAGAT | 0.309 ± 0.0377
ATCTTTCC | 0.218 ± 0.0881
AGATATGC | 0.415 ± 0.012
AATCCGCC | 0.372 ± 0.0634
ATTACGCG | 0.332 ± 0.0406
ATATTTCA | 0.302 ± 0.00721
AGGATCTA | 0.314 ± 0.04
AGATTATA | 0.31 ± 0.0066
AATCCGCA | 0.395 ± 0.0273
ACTCGTAA | 0.247 ± 0.062
AGATCGTC | 0.3356 ± 0.00264
ATTCACAA | 0.218 ± 0.0225
AAAATCGG | 0.363 ± 0.0144
AGAATATG | 0.253 ± 0.0505
AGATTTTC | 0.4879 ± 0.00245
ATTATGGA | 0.277 ± 0.0309
ATCTAAAA | 0.244 ± 0.06
AAATCACT | 0.26 ± 0.0391
ACGATTCG | 0.324 ± 0.025
AGCAAAAT | 0.241 ± 0.0294
AGAAAAAT | 0.252 ± 0.0352
ATTTTGCG | 0.293 ± 0.0239
ATAATCCA | 0.354 ± 0.0347

Sequence | binding signal [E-score]
CAAAGATA | 0.225 ± 0.0785
ATATCCTC | 0.402 ± 0.00645
ATTGCACG | 0.251 ± 0.046
AGAAATCT | 0.465 ± 0.00635
ATATTTGC | 0.338 ± 0.0673
AAAATCAT | 0.302 ± 0.0817
AGATTCTG | 0.4694 ± 0.00442
AGAATTTG | 0.293 ± 0.0716
AATCCTCG | 0.345 ± 0.0473
AAATTCGA | 0.219 ± 0.058
AAGATTGG | 0.206 ± 0.0123
ATCCTAAT | 0.248 ± 0.0062
AAATCAGA | 0.315 ± 0.029
ATCCGGAA | 0.332 ± 0.0273
ATCGGATA | 0.33 ± 0.0178
AATCCGGT | 0.393 ± 0.0261
ATATCAGA | 0.343 ± 0.0575
CAAATATC | 0.375 ± 0.0172
AGAATTTC | 0.267 ± 0.0165
AGATTACC | 0.459 ± 0.0174
ATCTAGAC | 0.287 ± 0.00928
ATTCCCCG | 0.32 ± 0.0628
